Results: the supplement of paper PMC6555819

Assays:
Assay in all cases: PBM binding z-score (relative to random genomic background probes); higher = stronger binding; sequences stand for … in GC…GCGATTGACAGCGTAGAATGAAGG
[1] = system: FXR:RXRa (NR concentration 270 nM, RXRa partner concentration 90 nM)
Procedure, shortened: (§1)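 Probes were double-stranded and carried 34-nt variable regions with direct-repeat seeds, single-nucleotide variants, half-site ablations and random human genomic background sequences, printed on custom Agilent 4×180K protein-binding microarrays. Arrays were incubated 1 h with ligand-free nuclear receptor dimers in PBS pH 7.4, 2% milk, 0.02% Triton X-100, 1 mM DTT, 0.2 mg/mL BSA and 0.4 mg/ml salmon testes DNA. Antibodies against each partner (one per run) detected binding, and scanned fluorescence was regression-normalized. Binding z-scores use the random background probes as reference.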

[2] = system: LXRa:RXRa (NR concentration 270 nM, RXRa partner concentration 90 nM)
Procedure, shortened: as §1

[3] = system: LXRa homodimer (NR concentration 270 nM)
Procedure, shortened: as §1

[4] = system: LXRb:RXRa (NR concentration 270 nM, RXRa partner concentration 90 nM)
Procedure, shortened: as §1

[5] = system: LXRb homodimer (NR concentration 270 nM)
Procedure, shortened: as §1

[6] = system: PPARa:RXRa (NR concentration 270 nM, RXRa partner concentration 90 nM)
Procedure, shortened: as §1

[7] = system: PPARg:RXRa (NR concentration 180 nM, RXRa partner concentration 90 nM)
Procedure, shortened: as §1

[8] = system: PPARg:RXRa 270nM:90nM, anti-RXR (NR concentration 270 nM, RXRa partner concentration 90 nM)
Procedure, shortened: as §1

[9] = system: PPARg:RXRa 30nM:10nM, anti-RXR (NR concentration 30 nM, RXRa partner concentration 10 nM)
Procedure, shortened: as §1

[10] = system: PPARg:RXRa 90nM:30nM, anti-RXR (NR concentration 90 nM, RXRa partner concentration 30 nM)
Procedure, shortened: as §1

[11] = system: PPARg:RXRa DBDmut IVT, anti-RXR (DBD mutation: RXRa K156A/R161A, NR concentration 270 nM, RXRa partner concentration 90 nM)
Procedure, shortened: as §1

[12] = system: PPARg:RXRa IVT, anti-PPARg (NR concentration 270 nM, RXRa partner concentration 90 nM)
Procedure, shortened: as §1

[13] = system: PPARg DBDmut:RXRa IVT, anti-PPARg (DBD mutation: PPARg1 K132A/R137A, NR concentration 270 nM, RXRa partner concentration 90 nM)
Procedure, shortened: as §1

[14] = system: PPARg DBDmut IVT, anti-PPARg (DBD mutation: PPARg1 K132A/R137A, NR concentration 270 nM)
Procedure, shortened: as §1

[15] = system: PPARg homodimer (NR concentration 180 nM)
Procedure, shortened: as §1

[16] = system: PXR:RXRa (NR concentration 270 nM, RXRa partner concentration 90 nM)
Procedure, shortened: as §1

[17] = system: PXR homodimer (NR concentration 270 nM)
Procedure, shortened: as §1

[18] = system: RARa:RXR (NR concentration 270 nM, RXRa partner concentration 90 nM)
Procedure, shortened: as §1

[19] = system: RARa homodimer (NR concentration 270 nM)
Procedure, shortened: as §1

[20] = system: RARb:RXRa (NR concentration 270 nM, RXRa partner concentration 90 nM)
Procedure, shortened: as §1

GCGGCTGGGGCATCAGCAGGTTACCATAACTTAA
PBM binding z-score [1]: -0.5
PBM binding z-score [2]: -0.215
PBM binding z-score [3]: -0.622
PBM binding z-score [4]: 0.239
PBM binding z-score [5]: -0.602
PBM binding z-score [6]: 0.602
PBM binding z-score [7]: -0.0151
PBM binding z-score [8]: -0.415
PBM binding z-score [9]: -0.593
PBM binding z-score [10]: -0.53
PBM binding z-score [11]: -0.444
PBM binding z-score [12]: 0.118
PBM binding z-score [13]: -1.33
PBM binding z-score [14]: -0.84
PBM binding z-score [15]: 0.149
PBM binding z-score [16]: 0.178
PBM binding z-score [17]: -0.595
PBM binding z-score [18]: 0.635
PBM binding z-score [19]: -0.988
PBM binding z-score [20]: 0.966

GCAGACAGATGAAACGCAGGTAACTCAGGGTGGC
PBM binding z-score [1]: -0.734
PBM binding z-score [2]: -0.704
PBM binding z-score [3]: -0.594
PBM binding z-score [4]: -0.986
PBM binding z-score [5]: -1.14
PBM binding z-score [6]: -0.624
PBM binding z-score [7]: 0.616
PBM binding z-score [8]: -0.641
PBM binding z-score [9]: -0.438
PBM binding z-score [10]: -0.564
PBM binding z-score [11]: -0.362
PBM binding z-score [12]: -0.767
PBM binding z-score [13]: -1.03
PBM binding z-score [14]: -0.761
PBM binding z-score [15]: -1.19
PBM binding z-score [16]: -0.681
PBM binding z-score [17]: -0.52
PBM binding z-score [18]: -0.161
PBM binding z-score [19]: -0.884
PBM binding z-score [20]: -1.1

GTTCGGAGGACAAGGTCAGAGCTTTGTCCGTAGA
PBM binding z-score [1]: 1.57
PBM binding z-score [2]: 1.48
PBM binding z-score [3]: -0.204
PBM binding z-score [4]: 0.904
PBM binding z-score [5]: -0.834
PBM binding z-score [6]: 2.16
PBM binding z-score [7]: 0.427
PBM binding z-score [8]: 1.29
PBM binding z-score [9]: -0.266
PBM binding z-score [10]: 0.514
PBM binding z-score [11]: -0.0952
PBM binding z-score [12]: 0.927
PBM binding z-score [13]: -0.706
PBM binding z-score [14]: -1.19
PBM binding z-score [15]: 1.25
PBM binding z-score [16]: 1.67
PBM binding z-score [17]: -0.41
PBM binding z-score [18]: 2.17
PBM binding z-score [19]: -0.913
PBM binding z-score [20]: 3.13

CAAACTAGGTGACCGGAAGGTCAAAGTCCGCATG
PBM binding z-score [1]: 6.44
PBM binding z-score [2]: 4.09
PBM binding z-score [3]: 4.16
PBM binding z-score [4]: 3.51
PBM binding z-score [5]: 0.36
PBM binding z-score [6]: 4.99
PBM binding z-score [7]: 6.71
PBM binding z-score [8]: 5.5
PBM binding z-score [9]: 3.01
PBM binding z-score [10]: 5.06
PBM binding z-score [11]: 7.47
PBM binding z-score [12]: 7.68
PBM binding z-score [13]: 2.87
PBM binding z-score [14]: 3.33
PBM binding z-score [15]: 3.59
PBM binding z-score [16]: 4.49
PBM binding z-score [17]: 1.01
PBM binding z-score [18]: 5.41
PBM binding z-score [19]: 0.811
PBM binding z-score [20]: 3.81

ATCGAAAGGTCGTGAGGAGAGTATACAGAAAGGC
PBM binding z-score [1]: 5.47
PBM binding z-score [2]: 4.45
PBM binding z-score [3]: 0.57
PBM binding z-score [4]: 3.32
PBM binding z-score [5]: 1.13
PBM binding z-score [6]: 4.93
PBM binding z-score [7]: 3.66
PBM binding z-score [8]: 4.22
PBM binding z-score [9]: 1.53
PBM binding z-score [10]: 2.94
PBM binding z-score [11]: 0.395
PBM binding z-score [12]: 1.64
PBM binding z-score [13]: 1.22
PBM binding z-score [14]: 1.09
PBM binding z-score [15]: 2.69
PBM binding z-score [16]: 3.21
PBM binding z-score [17]: 0.666
PBM binding z-score [18]: 4.09
PBM binding z-score [19]: 0.902
PBM binding z-score [20]: 3.91

TCTAGTAGTTGAAGGGCAACCGACGAGTCCGTTT
PBM binding z-score [1]: 0.63
PBM binding z-score [2]: 0.618
PBM binding z-score [3]: -0.0916
PBM binding z-score [4]: 0.268
PBM binding z-score [5]: -0.134
PBM binding z-score [6]: 0.455
PBM binding z-score [7]: -0.018
PBM binding z-score [8]: 1.65
PBM binding z-score [9]: 2.83
PBM binding z-score [10]: 2.22
PBM binding z-score [11]: 1.78
PBM binding z-score [12]: 0.527
PBM binding z-score [13]: 0.13
PBM binding z-score [14]: -0.187
PBM binding z-score [15]: 0.499
PBM binding z-score [16]: 0.507
PBM binding z-score [17]: 0.346
PBM binding z-score [18]: -0.0241
PBM binding z-score [19]: 0.58
PBM binding z-score [20]: 1.4
